# Source: PubChem BioAssay (NCATS)
# Results filed as inconclusive are left out. Values without a mark were called inactive. Activity calls are given as the source filed them. Calls come from the whole dose curve; as a rule, active = well fitted activation curve with a large enough effect; inconclusive = small, poorly fitted or top-dose-only effect; inactive = flat fitted curve, though single readings scatter.
# Target: D(1A) dopamine receptor (Homo sapiens) (UniProt P21728)
# Test: HTS Assay for Allosteric Agonists of the Human D1 Dopamine Receptor: Primary Screen for Agonists (AID 488981); for activation: 0% is about no effect
# Settings: Inducible HEK293 T-REx D1 cells, calcium-flux fluorescence, 180 s kinetic; series mostly up to 41.8 µM; activation: at the top concentration
# From the text: Dopamine receptors (DARs) are involved in the etiology and/or therapy of a number of neuropsychiatric and endocrine disorders. For instance, all receptor-based antiparkinsonian drugs work via stimulating the […] DAR subtype whereas all FDA-approved antipsychotic agents are antagonists of this receptor. […] There are three different types of allosteric modulators that we are seeking, two of which will stimulate or augment receptor signaling, allosteric agonists and potentiators, while the third, allosteric antagonists, will attenuate receptor signaling. The present primary screening assay measures compound agonism by tracking calcium flux in a […], inducible Hek293 Trex D1 cell line.
# Freshly passaged cells are plated in 1536 well black, clear bottom plates at a density of 4000 cells/well in 3 ul of complete media containing 1x tetracycline inducer. After an overnight incubation at 30 C in 5% CO2, cells are loaded with 2 ul of the no wash Calcium Assay Kit (ABD Bioquest) and incubated at room temperature for 30 to 90 minutes. A 10 cycle (1 second/cycle) baseline measurement is taken and then the FDSS online 1536 pintool delivers 23 nl of compound library (as well as dopamine controls) to the plate. The plate is measured for kinetically at 1 cycle/sec for 180 seconds and is considered to be the agonist portion of the assay (eg, compounds which activate a positive calcium response during this portion are flagged as potential agonists). Following the 180 second read, 1 ul of an EC20 of dopamine is delivered by an onboard pipette head. Measurements are taken kinetically for an additional 180 seconds.
# Potency is the fitted concentration of half-maximal effect.
# Chain of D(1A) dopamine receptor (Homo sapiens) (P21728 whole entry, looked up): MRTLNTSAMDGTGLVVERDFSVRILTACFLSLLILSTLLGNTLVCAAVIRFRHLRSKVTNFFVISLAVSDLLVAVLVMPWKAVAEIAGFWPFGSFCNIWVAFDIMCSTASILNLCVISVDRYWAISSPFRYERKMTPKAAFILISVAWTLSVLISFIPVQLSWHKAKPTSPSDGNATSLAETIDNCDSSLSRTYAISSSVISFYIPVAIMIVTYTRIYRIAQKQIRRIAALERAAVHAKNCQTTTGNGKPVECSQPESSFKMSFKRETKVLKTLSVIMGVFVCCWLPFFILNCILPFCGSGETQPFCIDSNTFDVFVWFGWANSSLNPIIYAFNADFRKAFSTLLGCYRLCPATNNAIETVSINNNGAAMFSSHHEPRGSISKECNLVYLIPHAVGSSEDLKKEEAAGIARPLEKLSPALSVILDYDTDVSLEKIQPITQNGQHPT
SMILES,activation [%],Potency
CC(CCc1ccccc1)NCC(O)c1ccc(O)c(C(N)=O)c1 (stereo not given),-0.476,
CCC(NC(C)C)C(O)c1ccc(O)c(O)c1 (stereo not given),-0.0529,
Oc1ccc(O)cc1,-0.476,
Nc1cc(Cl)c(NC2=NCCN2)c(Cl)c1,0.582,
CC(=O)O[C@H]1C[C@@H]2CC[C@@H]3[C@H](CC[C@@]4(C)[C@H]3C[C@H]([N+]3(C)CCCCC3)[C@@H]4OC(C)=O)[C@@]2(C)C[C@@H]1[N+]1(C)CCCCC1,1.11,
CC1(C)CCC(NC(=O)[C@@H](N)CCC(=O)O)CC1,-1.11,
COc1cc(NS(C)(=O)=O)ccc1Nc1c2ccccc2nc2ccccc12,5.5,
COc1cc2c(cc1O)CC[C@@H]1[C@@H]2CC[C@]2(C)[C@@H](O)CC[C@@H]12,6.98,
CC(C)COC(=O)OCN1C(=O)CN(CCN2CC(=O)N(COC(=O)OCC(C)C)C(=O)C2)CC1=O,1,
N[C@@H](Cc1cnc[nH]1)C(=O)O,-0.846,
CCCn1c(=O)[nH]c(=O)c2[nH]cnc21,1.06,
C[C@]12CC[C@@H]3c4ccc(O)cc4CC[C@H]3[C@@H]1CC[C@@H]2O,6.56,
CN1C2CCC1CC(OC(=O)c1c[nH]c3ccccc13)C2 (stereo not given),3.65,
COC(=O)[C@H]1[C@H]2C[C@H]3c4[nH]c5ccccc5c4CCN3C[C@H]2CC[C@@H]1O,-0.688,
CC[C@H](C)C(=O)O[C@H]1CCC=C2C=C[C@H](C)[C@H](CC[C@@H]3C[C@@H](O)CC(=O)O3)[C@H]21,9.41,
CCCC1O[C@@H]2C[C@H]3[C@@H]4CCC5=CC(=O)C=C[C@]5(C)[C@H]4[C@@H](O)C[C@]3(C)[C@]2(C(=O)CO)O1 (stereo not given in full),3.97,
O=C1CCC(c2ccc(-n3ccnc3)cc2)=NN1,0.159,
C[N+]1(CCCCC[N+]2(C)CCCC2)CCCC1,-0.582,
O=C(O)c1cc2cc(Cc3cccnc3)ccc2o1,-0.476,
C[C@@H]1C(=O)NC2=Nc3cccc(Cl)c3CN21,-0.635,
CC(C)C[C@H]1C(=O)N2CCC[C@H]2[C@]2(O)O[C@](NC(=O)[C@@H]3C=C4c5cccc6[nH]c(Br)c(c56)C[C@H]4N(C)C3)(C(C)C)C(=O)N12,0.159,
C1CCc2nnnn2CC1,0.0529,
CNCCC=C1c2ccccc2CCc2ccccc21,,20 µM (active)
N[C@H](CO)C(=O)O,-0.582,
CNCCC(Oc1ccccc1C)c1ccccc1 (stereo not given),27.9,
